From ChEMBL document CHEMBL3988442, “University of Dundee, Small-Polar-MMV Screening Library” (2021) come the findings set out here.

Holding throughout (design): scale not given: direction of the effect not stated beside the values
For test [1], the target named is Protein translocase subunit SecA (Escherichia coli (strain K12)) (UniProt P10408). Kind of test: Assay to Identify E. coli SecA ATPase Inhibitors. The settings on record: 30 µM. It is filed as functional.
Test [2] has as its target T1, Ubiquitin-activating enzyme e1, putative (Leishmania donovani (strain BPK282A1)) (UniProt E9BSI1).
T1 sequence (whole entry): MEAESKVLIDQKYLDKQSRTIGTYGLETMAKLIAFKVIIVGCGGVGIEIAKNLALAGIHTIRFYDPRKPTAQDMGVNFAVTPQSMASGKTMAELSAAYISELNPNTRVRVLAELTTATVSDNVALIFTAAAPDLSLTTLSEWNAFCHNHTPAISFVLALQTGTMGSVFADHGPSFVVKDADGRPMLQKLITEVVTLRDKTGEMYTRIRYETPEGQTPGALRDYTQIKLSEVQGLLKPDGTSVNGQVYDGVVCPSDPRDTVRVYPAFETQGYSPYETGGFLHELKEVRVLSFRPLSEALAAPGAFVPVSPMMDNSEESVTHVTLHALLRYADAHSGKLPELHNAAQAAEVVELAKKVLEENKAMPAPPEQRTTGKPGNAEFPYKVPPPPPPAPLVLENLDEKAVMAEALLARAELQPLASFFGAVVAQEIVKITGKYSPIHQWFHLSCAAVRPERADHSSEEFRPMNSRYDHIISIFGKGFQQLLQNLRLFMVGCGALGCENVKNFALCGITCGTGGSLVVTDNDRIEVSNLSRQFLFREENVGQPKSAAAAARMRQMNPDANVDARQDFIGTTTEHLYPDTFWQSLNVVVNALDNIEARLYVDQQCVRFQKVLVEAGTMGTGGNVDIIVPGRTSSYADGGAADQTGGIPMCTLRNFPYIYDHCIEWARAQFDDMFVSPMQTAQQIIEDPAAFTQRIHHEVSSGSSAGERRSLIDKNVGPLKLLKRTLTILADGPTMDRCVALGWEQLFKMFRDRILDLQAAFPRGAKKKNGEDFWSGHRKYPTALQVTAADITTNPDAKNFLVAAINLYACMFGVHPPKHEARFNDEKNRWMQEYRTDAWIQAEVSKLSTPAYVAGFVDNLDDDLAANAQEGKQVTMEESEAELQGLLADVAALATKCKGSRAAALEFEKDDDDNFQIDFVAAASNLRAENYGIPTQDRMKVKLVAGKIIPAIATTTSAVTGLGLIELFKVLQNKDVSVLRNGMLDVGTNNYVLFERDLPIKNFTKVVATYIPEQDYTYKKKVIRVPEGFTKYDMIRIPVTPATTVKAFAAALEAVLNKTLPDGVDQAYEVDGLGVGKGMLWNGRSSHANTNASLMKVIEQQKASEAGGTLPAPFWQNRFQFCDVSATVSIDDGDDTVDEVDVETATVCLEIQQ
Kind of test: Leishmania donovani Ubiquitin Activating Enzyme (LdE1). It counts as functional. The settings on record: 30 µM.

The target in test [3] is AMP-activated protein kinase, AMPK (Homo sapiens) (UniProt P54646+O43741+P54619+Q9UGJ0+Q9Y478+Q13131+Q9UGI9). Description: AMP-dependent Kinase enzyme assay. An in vitro enzyme assay that detects ADP turnover that is directly proportional to AMPK activity. This uses naive AMPK that is activated during the assay with MK-8722. It is filed as functional. The settings on record: 30 µM.

Test [4] deals with Sialic acid-binding Ig-like lectin 9 (Homo sapiens) (UniProt Q9Y336). Kind of test: Hs-Siglec9 ALPHAscreen SOP 20170721. The settings on record: 10 µM.
Chain of Sialic acid-binding Ig-like lectin 9 (Homo sapiens) (Q9Y336 whole entry): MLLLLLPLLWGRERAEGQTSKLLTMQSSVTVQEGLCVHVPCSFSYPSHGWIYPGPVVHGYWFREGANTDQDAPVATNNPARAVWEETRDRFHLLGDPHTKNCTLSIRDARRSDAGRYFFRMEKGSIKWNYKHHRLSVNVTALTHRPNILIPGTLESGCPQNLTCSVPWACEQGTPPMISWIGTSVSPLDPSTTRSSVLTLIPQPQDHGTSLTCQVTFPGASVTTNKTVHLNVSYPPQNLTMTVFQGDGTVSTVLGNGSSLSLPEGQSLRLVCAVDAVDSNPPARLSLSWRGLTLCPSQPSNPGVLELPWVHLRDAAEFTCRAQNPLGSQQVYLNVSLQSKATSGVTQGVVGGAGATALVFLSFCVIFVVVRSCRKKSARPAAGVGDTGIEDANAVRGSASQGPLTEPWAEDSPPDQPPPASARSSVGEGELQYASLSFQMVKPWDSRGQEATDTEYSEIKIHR
In test [5] the test system is Trypanosoma cruzi. Description: Trypanosoma cruzi phosphomannomutase and mannose-1-phosphate guanylyltransferase assay. It counts as functional. The settings on record: 10 µM.
Test [6] addresses T2, Arginase-2, mitochondrial (Homo sapiens) (UniProt P78540).
T2 sequence (whole entry): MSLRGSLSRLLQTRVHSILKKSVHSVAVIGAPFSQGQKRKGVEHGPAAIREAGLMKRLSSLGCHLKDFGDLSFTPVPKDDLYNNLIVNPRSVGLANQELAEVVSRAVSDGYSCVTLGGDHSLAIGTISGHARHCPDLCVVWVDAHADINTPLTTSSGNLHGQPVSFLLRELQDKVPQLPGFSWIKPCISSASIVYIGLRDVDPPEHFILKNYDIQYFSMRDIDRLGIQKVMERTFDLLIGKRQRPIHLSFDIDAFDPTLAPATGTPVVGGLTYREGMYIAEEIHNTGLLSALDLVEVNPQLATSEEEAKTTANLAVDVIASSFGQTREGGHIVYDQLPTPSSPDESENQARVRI
Kind of test: in vitro enzyme assay to detect the production of urea directly proportional to the activity of Arginase II. Note: in the data most compounds retested in dose-response had high values. It counts as functional. The settings on record: 33.3 µM.

Test [7] concerns the target T3, Proteasome subunit beta (Trypanosoma cruzi) (UniProt O96673).
T3 sequence (whole entry): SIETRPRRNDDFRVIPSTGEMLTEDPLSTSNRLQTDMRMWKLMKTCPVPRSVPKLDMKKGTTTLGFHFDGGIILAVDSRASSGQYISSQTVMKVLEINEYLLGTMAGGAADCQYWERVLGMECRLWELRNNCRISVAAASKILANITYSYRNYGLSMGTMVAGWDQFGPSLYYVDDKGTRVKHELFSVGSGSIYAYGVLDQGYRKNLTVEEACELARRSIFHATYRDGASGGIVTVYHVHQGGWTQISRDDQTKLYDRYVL
Kind of test: Trypanosoma cruzi proteasome chymotrypsin-like activity (TcProtChymo) assay. Note: in the data most compounds retested in dose-response had high values. It is filed as functional. The settings on record: 9.37 µM.

Test [8] is filed under the species Homo sapiens. Description: To identify inhibition of the IFN signalling (Jak-Stat) pathway via expression of an eGFP reporter gene under the control of an IFN-stimulated response element (ISRE) containing MxA promoter. It is filed as functional. The settings on record: 30 µM.
For test [9], the target named is T4, Tyrosyl-tRNA synthetase, putative (Trypanosoma cruzi (strain CL Brener)) (UniProt Q4DSP6).
T4 sequence (whole entry): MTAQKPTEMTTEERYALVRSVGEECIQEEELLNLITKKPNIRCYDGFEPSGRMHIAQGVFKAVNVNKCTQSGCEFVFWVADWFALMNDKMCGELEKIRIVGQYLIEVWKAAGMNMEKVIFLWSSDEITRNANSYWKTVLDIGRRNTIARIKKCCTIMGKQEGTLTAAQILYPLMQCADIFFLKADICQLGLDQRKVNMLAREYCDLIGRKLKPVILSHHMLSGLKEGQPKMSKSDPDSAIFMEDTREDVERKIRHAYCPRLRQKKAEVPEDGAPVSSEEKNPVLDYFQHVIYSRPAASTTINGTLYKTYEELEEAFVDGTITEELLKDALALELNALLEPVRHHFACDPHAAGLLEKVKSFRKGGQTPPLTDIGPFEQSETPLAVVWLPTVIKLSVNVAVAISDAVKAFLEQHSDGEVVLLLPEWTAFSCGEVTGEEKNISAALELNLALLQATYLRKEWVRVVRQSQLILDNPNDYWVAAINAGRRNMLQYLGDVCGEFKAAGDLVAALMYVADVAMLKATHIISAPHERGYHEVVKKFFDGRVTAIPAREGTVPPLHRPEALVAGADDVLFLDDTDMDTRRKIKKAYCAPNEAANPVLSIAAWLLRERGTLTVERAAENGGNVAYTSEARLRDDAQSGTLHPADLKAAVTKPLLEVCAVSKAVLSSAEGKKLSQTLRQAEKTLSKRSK
Description: Trypanosoma cruzi tyrosyl tRNA synthetase (TcYRS) _High Tyrosine SOP. Note: in the data most compounds retested in dose-response had high values. It is filed as functional. The settings on record: 30 µM.

The target in test [10] is T4, Tyrosyl-tRNA synthetase, putative (Trypanosoma cruzi (strain CL Brener)). Description: Trypanosoma cruzi tyrosyl tRNA synthetase (TcYRS) SOP. It is filed as functional. The settings on record: 30 µM.
Test [11] deals with Chromo domain-containing protein 1 (Saccharomyces cerevisiae (strain ATCC 204508 / S288c) (Baker's yeast)) (UniProt P32657). Kind of test: ScCHD-1 Enzyme Inhibition Assay. Note: in the data most compounds retested in dose-response had high values. It is filed as functional. The settings on record: 30 µM.
Chain of Chromo domain-containing protein 1 (Saccharomyces cerevisiae (strain ATCC 204508 / S288c) (Baker's yeast)) (P32657 whole entry, the tested form may be a part): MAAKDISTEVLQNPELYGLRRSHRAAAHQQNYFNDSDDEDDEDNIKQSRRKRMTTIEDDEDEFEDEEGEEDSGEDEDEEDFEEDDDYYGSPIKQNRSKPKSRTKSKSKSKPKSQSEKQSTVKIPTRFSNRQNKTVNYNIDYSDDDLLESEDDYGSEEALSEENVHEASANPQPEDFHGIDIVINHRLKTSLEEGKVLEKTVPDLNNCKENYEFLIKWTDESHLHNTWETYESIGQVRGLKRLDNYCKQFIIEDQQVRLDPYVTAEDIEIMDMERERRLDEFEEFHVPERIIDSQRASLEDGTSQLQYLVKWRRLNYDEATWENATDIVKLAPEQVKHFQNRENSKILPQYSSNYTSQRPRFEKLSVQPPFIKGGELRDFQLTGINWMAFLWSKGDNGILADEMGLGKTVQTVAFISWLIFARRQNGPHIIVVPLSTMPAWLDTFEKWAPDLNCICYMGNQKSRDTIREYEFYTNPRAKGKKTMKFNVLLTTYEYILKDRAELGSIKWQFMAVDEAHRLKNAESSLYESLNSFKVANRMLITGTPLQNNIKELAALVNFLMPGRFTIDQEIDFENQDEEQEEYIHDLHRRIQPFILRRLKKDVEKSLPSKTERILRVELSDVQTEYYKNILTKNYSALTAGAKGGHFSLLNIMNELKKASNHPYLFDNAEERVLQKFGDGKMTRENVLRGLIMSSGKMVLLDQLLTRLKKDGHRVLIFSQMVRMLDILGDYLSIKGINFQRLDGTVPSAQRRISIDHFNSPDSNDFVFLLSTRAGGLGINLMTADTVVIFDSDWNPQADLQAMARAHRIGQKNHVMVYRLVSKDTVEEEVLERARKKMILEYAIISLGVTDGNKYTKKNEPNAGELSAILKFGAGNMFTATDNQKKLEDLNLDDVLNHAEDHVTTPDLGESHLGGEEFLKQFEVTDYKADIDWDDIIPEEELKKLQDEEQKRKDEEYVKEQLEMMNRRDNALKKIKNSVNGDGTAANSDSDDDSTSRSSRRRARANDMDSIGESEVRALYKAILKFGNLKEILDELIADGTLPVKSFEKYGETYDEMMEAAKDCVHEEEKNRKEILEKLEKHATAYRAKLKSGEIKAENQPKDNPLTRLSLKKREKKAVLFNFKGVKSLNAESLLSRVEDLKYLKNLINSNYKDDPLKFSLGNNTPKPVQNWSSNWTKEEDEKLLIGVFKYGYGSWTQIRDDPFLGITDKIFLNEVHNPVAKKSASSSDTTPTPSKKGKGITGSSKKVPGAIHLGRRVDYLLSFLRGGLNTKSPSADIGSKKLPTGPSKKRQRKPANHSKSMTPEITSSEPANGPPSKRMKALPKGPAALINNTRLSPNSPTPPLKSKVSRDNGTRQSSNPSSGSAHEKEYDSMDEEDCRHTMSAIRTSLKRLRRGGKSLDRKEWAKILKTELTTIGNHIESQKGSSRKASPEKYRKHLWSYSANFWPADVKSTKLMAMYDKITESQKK

For some assays here: Entries with a potency or affinity are not part of this list.

Chain of Protein translocase subunit SecA (Escherichia coli (strain K12)) (P10408 whole entry): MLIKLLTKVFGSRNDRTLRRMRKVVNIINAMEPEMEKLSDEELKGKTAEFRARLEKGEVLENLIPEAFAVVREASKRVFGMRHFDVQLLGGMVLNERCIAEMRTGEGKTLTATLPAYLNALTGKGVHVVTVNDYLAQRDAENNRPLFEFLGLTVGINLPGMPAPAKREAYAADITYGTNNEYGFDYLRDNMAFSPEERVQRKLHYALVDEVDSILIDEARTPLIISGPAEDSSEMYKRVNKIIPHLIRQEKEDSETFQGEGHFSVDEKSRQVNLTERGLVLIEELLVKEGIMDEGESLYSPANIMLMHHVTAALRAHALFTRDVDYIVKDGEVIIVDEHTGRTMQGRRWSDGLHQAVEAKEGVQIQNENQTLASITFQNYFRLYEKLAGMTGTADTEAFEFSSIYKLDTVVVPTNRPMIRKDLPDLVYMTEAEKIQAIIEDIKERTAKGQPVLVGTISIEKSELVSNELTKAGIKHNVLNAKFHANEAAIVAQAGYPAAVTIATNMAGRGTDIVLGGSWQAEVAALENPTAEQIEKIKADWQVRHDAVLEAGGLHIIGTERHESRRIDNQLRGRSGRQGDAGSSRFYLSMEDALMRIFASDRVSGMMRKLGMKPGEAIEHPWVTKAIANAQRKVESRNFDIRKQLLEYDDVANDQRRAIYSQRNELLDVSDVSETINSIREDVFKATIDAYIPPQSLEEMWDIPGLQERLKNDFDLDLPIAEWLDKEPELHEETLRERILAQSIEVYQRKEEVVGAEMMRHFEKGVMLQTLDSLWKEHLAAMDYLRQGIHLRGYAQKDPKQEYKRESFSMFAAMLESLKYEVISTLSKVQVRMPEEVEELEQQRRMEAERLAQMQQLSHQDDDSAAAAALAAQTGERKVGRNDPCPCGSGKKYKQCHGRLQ

In the case of `CCNc1cc2c(nn1)CCN(C(=O)Cc1c(C)noc1C)C2`, the Percent Effect in test [1] is -9.15%; in test [2] it was 7.89%; in [3] it was 9.72%; in test [4], 1.08%; in test [5] it was -5.51%; in test [6], 0.719%. Besides, the Percent Effect in test [7] came out at 3.47%; in [8] it was 6.32%; in test [9], 0.493%; in [10], 1.24%; in [11], 3.07%.
As for `Cc1cnccc1N1CCCN(C(=O)CCCS(N)(=O)=O)CC1`, the Percent Effect in [1] is -2.12%; in test [2] it was 5.48%; in [3], 6.21%; in [4], 1.68%; in test [5], 1.37%; in test [6] it was 15.4%. Also, the Percent Effect in test [7] is 8.87%; in test [8], -6.07%; in test [9], 2.15%; in test [10], 12.5%; in test [11], 0.551%.
`CS(=O)(=O)N1CC[C@H]2C[C@@H](C(=O)N3CCOCC3)O[C@@H]2C1`: the Percent Effect is -3.64% in [1]; -8% in test [2]; 8.84% in test [3]; 4.61% in [4]; -1.54% in test [5]; -53.2% in [6]. The Percent Effect in [7] was 2.73%; in test [8], -12.5%; in test [9], -2.08%; in test [10], -7.5%; in test [11] it was 1.18%.
For `CCn1ncnc1C(NC(=O)CC1CCN(C(C)C)CC1)C1CC1` (stereo not given), the Percent Effect is -12.1% in test [1]; -2.7% in [2]; -3.06% in [3]; -6.3% in [4]; -6.16% in test [5]; -1.74% in test [6]. Moreover, the Percent Effect is 3.18% in test [7]; -5.64% in test [8]; -2.15% in test [9]; 1.24% in [10]; -3.37% in test [11].
Regarding `Cc1cnn(C2CN(Cc3ccc4c(c3)OCCO4)C2)c1`, the Percent Effect in test [1] is -0.648%; in test [2], -2.67%; in [3] it was -8.78%; in test [4], 1.34%; in test [5], -2.04%; in test [6], -1.56%. The Percent Effect in test [7] is 19.9%; in test [8], 8.06%; in test [9] it was 8.2%; in test [10] it was 16.1%; in [11], -8.99%.
Consider `COCCNC(=O)CN1CCN(c2nc(C)cs2)C(C)C1` (stereo not given), for which the Percent Effect was -6.14% in test [1]; 16.2% in test [2]; -5.78% in [3]; 22% in test [4]; 5.11% in [5]; -1.29% in [6]. The Percent Effect was 13.3% in [7]; -1.44% in test [8]; 2.97% in test [9]; 15.8% in test [10]; -7.53% in test [11].
Take `CC(C(=O)NCCN1CCCCCC1)n1cncn1` (stereo not given): the Percent Effect is -5.19% in test [1]; 13.2% in test [2]; -5.03% in test [3]; 2.07% in [4]; 4.76% in test [5]; 1.8% in test [6]. Further, the Percent Effect in [7] was 3.98%; in test [8], -5.88%; in [9] it was 4.43%; in [10], 13.6%; in test [11] it was -5.88%.
`CN(Cc1ccc(Cl)s1)C1CCCN(c2cccnn2)C1` (stereo not given): the Percent Effect in test [1] was -0.186%; in [2], -18.4%; in [3], 14.3%; in test [4], 0.257%; in test [5] it was 1.27%; in test [6] it was 15.4%. The Percent Effect was 7.19% in test [7]; 10.5% in [8]; 9.57% in test [9]; 10.4% in [10]; -1.67% in test [11].
Turning to `N#Cc1ncn(CCC(=O)Nc2ccc(Cl)cc2F)n1`, the Percent Effect in [1] is 1.65%; in test [2], 8.22%; in [3], -0.288%; in test [4], 4.01%; in test [5], 1.39%; in test [6], -1.6%. Also, the Percent Effect in test [7] is 18.4%; in test [8] it was 30.7%; in test [9], 11.5%; in test [10], 21%; in [11], -1.18%.
In the case of `Cc1ccnc(OCC(=O)N2CCC(C(N)=O)CC2)n1`, the Percent Effect in [1] was -3.87%; in test [2] it was 21.9%; in test [3], 0.564%; in test [4], 12.6%; in test [5] it was 1.37%; in [6] it was 5%. Moreover, the Percent Effect in test [7] was 11.4%; in [8], 7.23%; in test [9], 6.45%; in test [10], 15%; in test [11] it was -7.43%.
